Data: PubChem BioAssay AID463173 (ICCB-Longwood Screening Facility, Harvard Medical School, 2010)
The campaign covered roughly 52,000 compounds. About 4,300 (8.3%) were called active. What follows is part of a selection rich in actives, with near analogues and random picks from the rest. Values without a mark were called inactive. Rule as the data show it: active = survival mostly below about 52% (no sharp cut-off); inactive = mostly above about 56%.

Test system: DeltatarO mutant
Assay: S. aureus survival, RN4220 and DeltatarO strains – OD600, teichoic acid synthesis inhibitors, primary screen (AID 463173)
Conditions: S. aureus RN4220 wild type/DeltatarO growth, OD600, 18 h, stronger effect = lower value, screened at 18.75 µg/mL (by protocol)

Structure (SMILES) | survival
CC(C)C(=O)Nc1ccc(N2CCN(C(=O)c3ccccc3)CC2)cc1 | 101%
O=C(CCn1cnc2onc(-c3ccc(F)cc3)c2c1=O)N1CCN(c2ccc(F)cc2)CC1 | 77%
CCOc1ccc(CNCc2c(C(=O)O)c(C)n(Cc3c(F)cccc3Cl)c2C)cc1OC | 56%
Cc1ccc(NC(=O)Cn2c(=O)n(CCCCC(=O)NCCc3ccccc3)c(=O)c3ccccc32)c(C)c1 | 84%
Cc1cccc(Cn2c(=O)n(-c3cc(C)cc(C)c3)c(=O)c3oc4ccccc4c32)c1 | 71%
CCOC(=O)c1noc2ncn(CC(=O)Nc3cc(Cl)ccc3OC)c(=O)c12 | 92%
Cc1ccccc1Nc1c(-c2cccc(O)c2)nc2ccc(Br)cn12 | 64%
Cc1ccc(NC(=O)CCNS(=O)(=O)c2cccs2)cc1F | 63%
COc1cc(NC(=O)CSc2nc(-c3ccc(C(C)C)cc3)no2)cc(OC)c1 | 91%
COC(=O)c1ccc(Cn2c(SCc3ccc(F)cc3)nc3ccncc32)cc1 | 54%
O=C(Cn1c(=O)nc(-c2ccccc2)c2cc(Cl)ccc21)Nc1ccc(F)c(Cl)c1 | 75%
COc1ccc(NC(=O)CSc2nc3ccccc3n2CC(=O)N(C)c2ccc(F)cc2)cc1 | 87%
CCOc1ccc(-n2c(SCC(=O)c3ccccc3)nc3c([nH]c4ccccc43)c2=O)cc1 | 131%
Cc1ccc2c(CNCCc3ccco3)c(C(=O)O)n(Cc3ccc(F)cc3)c2c1 | 59%
Cc1cc(C)cc(N2CCn3c2nc2c3c(=O)n(CCc3ccccc3)c(=O)n2C)c1 | 89%
COc1ccc(CNc2nc(-c3ccc(Cl)cc3)nn2C(=O)c2ccccc2)cc1 | 36% (active)
COc1ccc(-c2nnc(Nc3ccc(OCC(N)=O)cc3)c3ccccc23)cc1 | 69%
CSc1ccc(C2c3[nH]c4ccccc4c3CCN2C(=O)CCc2ccccc2)cc1 (stereo not given) | 87%
Cn1cc(S(=O)(=O)N2CCCC2)cc1C(=O)Nc1ccc(F)cc1F | 77%
Oc1cccc(-c2nc(-c3cccs3)c(-c3cccs3)[nH]2)c1 | 4% (active)
Cn1c(=O)n(C)c2cc(NS(=O)(=O)c3ccccc3)c(NCc3ccccc3)cc21 | 68%
Cc1cc(C)c(S(=O)(=O)NCC(c2ccco2)S(=O)(=O)c2ccccc2)c(C)c1 (stereo not given) | 99%
O=C(c1ccc(F)cc1)c1cn(Cc2ccccc2F)c2cc3c(cc2c1=O)OCCO3 | 83%

Structure (SMILES) | survival
Cc1cc(C)n(-c2nc3ccccc3nc2Nc2cccc(C(=O)NCCc3ccccc3)c2)n1 | 93%
CCS(=O)(=O)N1CCCC(c2nc3c(nnn3Cc3ccc(C)cc3)c(=O)[nH]2)C1 (stereo not given) | 88%
CCC(=O)Nc1ccccc1-c1nc2ccccc2n(C(CC)C(=O)Nc2cccc(Cl)c2)c1=O (stereo not given) | 24% (active)
Cc1ccc(-n2ncc(C(=O)NCc3cccs3)c2C2CCN(C(=O)OC(C)(C)C)CC2)cc1C | 91%
O=C(Nc1ccc(F)cc1)Nc1ccc2snnc2c1 | 19% (active)
Cc1cccc(NC(=O)c2c(NC(=O)C(F)(F)F)sc3c2CCCCC3)c1 | -3% (active)
COC(=O)c1cc2oc3ccccc3c2n1Cc1cccc(C)c1 | 31% (active)
COc1cc(Cn2c(=O)oc3ccc(C)cc32)ccc1OCCC(C)C | -1% (active)
COc1ccc(-c2cc3nc(C)c(CCC(=O)Nc4cccc(C(F)(F)F)c4)c(C)n3n2)c(OC)c1 | 92%
CC(=O)c1ccc(NC(=O)Cn2c(=O)nc(-c3ccccc3)c3cc(Cl)ccc32)cc1 | 115%
Cc1ccc(N2CC(NC(=O)c3ccc(Br)o3)CC2=O)cc1C (stereo not given) | 37% (active)
O=C(Nc1cccc(C(=O)OCc2cc(=O)n3nc(C4CC4)sc3n2)c1)c1ccc(F)cc1 | 70%
Cc1ccc2c(c1)c(=O)c1ccccc1n2CCCC(=O)Nc1cc(Cl)ccc1C | 113%
CCc1nn(CCCC(=O)NCc2ccc(OC)c(OC)c2)c(=O)c2cc3occc3n12 | 79%
CC(C)(C)OC(=O)N1CCC(c2c(C(=O)NCCN3CCOCC3)cnn2-c2ccc(F)cc2F)CC1 | -1% (active)
COc1ccc(CNC(=O)CSc2n[nH]c(-c3ccc(F)cc3)n2)cc1 | 109%
Cc1sc(-c2cc3c([nH]c2=O)CC(c2ccccc2)CC3=O)nc1-c1ccc(Cl)cc1 (stereo not given) | 73%
Cc1cc(C)c(S(=O)(=O)N2CCN(Cc3ccc4c(c3)OCO4)CC2)cc1C | 13% (active)
Cc1cccc(-n2c(SCC(=O)Nc3ccc(C)c(C)c3)nc3n[nH]c(C)c3c2=N)c1 | 87%
Cc1noc(-c2ccc(NCc3ccccc3)c([N+](=O)[O-])c2)n1 | 66%
O=c1c(S(=O)(=O)c2ccccc2)cn(Cc2ccc(F)cc2)c2cc(N3CCCCC3)c(F)cc12 | 80%
O=C(Nc1cccc(-c2nc3cccnc3s2)c1)c1cccc(Br)c1 | 32% (active)
Cc1ccc(Nc2sc(C(=O)c3ccc(F)cc3)c(N)c2S(=O)(=O)c2ccc(C)cc2)cc1 | 116%

Structure (SMILES) | survival
Cc1ccc(CNC(=O)CSc2ccc(-c3sc(-c4ccccc4)nc3C)nn2)cc1 | 93%
Cc1c(NC(=O)c2sc3ccccc3c2Cl)cccc1-c1nc2ccccc2o1 | 53%
CCc1ccc(NC(=O)CC2C(=O)N(c3ccccc3)C(=O)N2C(C)C)cc1 (stereo not given) | -5% (active)
Cc1cc(NC(=O)c2ccc(Br)o2)cc(-c2nc3ccccc3o2)c1O | 98%
Cc1cc(N)cc(C(=O)O)c1O | 104%
COc1ccccc1NC(=O)c1ccc(CN2C(=O)C(C)=C(c3ccc(C)c(C)c3)S2(=O)=O)cc1 | 83%
O=C(c1ccc2c(c1)N(Cc1ccc(Cl)cc1)C(=O)c1ccccc1S2(=O)=O)N1CCOCC1 | 96%
O=C(COc1ccc(Cl)cc1)Nc1nnc(S(=O)(=O)N2CCCCCC2)s1 | 55% (active)
Cc1ccc(C)c(N2CCN(C(=O)c3ccc4c(c3)c(C)c(C)n4C)CC2)c1 | 73%
Cc1ccc(CNC(=O)c2ccc3c(c2)nc2n3CCCC2)cc1 | 86%
COc1ccccc1N1CCN(C(=O)Cn2cnc3onc(-c4ccc(F)cc4)c3c2=O)CC1 | 84%
O=C(NC1CCCC1)C(c1ccsc1)N(C(=O)Cc1cccs1)c1ccccc1 (stereo not given) | 86%
CSc1ccc(CCNC(=O)Cn2ncc3c(=O)oc4ccc(C)cc4c32)cc1 | 89%
Cc1ccccc1Cn1c(=O)n(CCc2ccccc2)c(=O)c2ccccc21 | 64%
C=CCn1c(SCC(=O)c2cccs2)nc2sc(C)cc2c1=O | 93%
COc1ccc(CNC(=O)CN(c2ccccc2)S(=O)(=O)N(C)C)cc1 | 145%
COCCn1ccc2c(OCC(=O)Nc3cccc(OC)c3)cccc2c1=O | 92%
CC(C)c1ccc(N2C(=O)CS(=O)(=O)C23C(=O)N(Cc2cccc(F)c2)c2ccccc23)cc1 (stereo not given) | 69%
COc1ccc(CNC(=O)CCc2c(C)nn(-c3ccc(N4CCCCC4)nn3)c2C)cc1 | 75%
Cn1c(=O)c2c(nc(NCc3ccccc3)n2Cc2ccccc2Cl)n(C)c1=O | 58%
CC(C)OC(=O)c1cc2c(ccn2C)n1CCC#N | 96%
COc1ccc(CNC(=O)C(=O)NCC(c2ccco2)S(=O)(=O)c2ccc(C)cc2)cc1 (stereo not given) | 124%
Cn1c(=O)c2c(nc(NCc3ccccc3)n2Cc2ccccc2)n(C)c1=O | 38% (active)

Structure (SMILES) | survival
COc1cc(C2C(C(=O)Nc3ccc(Cl)cc3)=C(C)Nc3nc(SC)nn32)cc(OC)c1OC (stereo not given) | 64%
CCOC(=O)c1cnn(Cc2ccccc2)c1N | 79%
Cc1cccc(Cn2c(CN3CCCC(C)C3)nc3c2c(=O)n(C)c(=O)n3C)c1 (stereo not given) | 73%
CCc1cc(C(=O)Nc2c(C)nn(Cc3ccccc3Cl)c2C)no1 | 69%
O=C(COCc1cc(-c2ccc(F)cc2)on1)Nc1cc(Cl)cc(Cl)c1 | 144%
COC(=O)c1ccc(NC(=O)C(=O)NCC(c2cccnc2)N2CCc3ccccc32)cc1 (stereo not given) | 34% (active)
COCCn1c(SCC(=O)c2ccccc2)nc2cc(C(=O)NC3CCCC3)ccc2c1=O | 87%
Cn1c(=O)n(C)c2cc(NC(=O)C(F)(F)F)ccc21 | 94%
Cc1ccccc1OCc1nc2ccccc2n1Cc1ccccc1Cl | 0% (active)
CCc1nn2c(=O)c(S(=O)(=O)Nc3cccc(F)c3)c(C)nc2s1 | 70%
O=C(CCC(=O)N1CCSc2ccccc21)NCc1ccccc1Cl | 70%
COc1ccc(Cn2nnnc2C(c2ccccc2)N2CCC(C)CC2)cc1 (stereo not given) | 68%
COC(=O)CSc1nnc2n(-c3ccccc3)c(=O)c3c4c(sc3n12)COC(C(C)C)C4 (stereo not given) | 123%
Cc1ccc(Cl)cc1NC(=O)/C(C#N)=C/c1c(C)n(Cc2ccccc2)c2ccccc12 | 95%
CCc1ccc(-n2c(=O)c3c(C)c(C(=O)N(C)C)sc3n(Cc3cccc(C)c3)c2=O)cc1 | 99%
COc1cc(NC(=O)Cn2ncc3c([nH]c4ccc(C)cc43)c2=O)cc(OC)c1OC | 86%
COc1ccccc1-n1c(SCC(=O)Nc2ccc(C)cc2)nc(O)cc1=O | 61%
CCc1ccc(-c2nc(CS(=O)CC(=O)NCCc3ccc(Cl)cc3)c(C)o2)cc1 (stereo not given) | 91%
CCN(Cc1ccc(OC)cc1)c1ccc(-c2nc(-c3ccncc3)no2)cc1[N+](=O)[O-] | 41% (active)
CC(C)(C)OC(=O)N1CCC(c2c(C(=O)NCCN3CCc4ccccc4C3)cnn2-c2ccc(F)cc2F)CC1 | 70%
CCC(C)NC(=O)CSc1nc(-c2ccc(F)cc2)cc(C(F)(F)F)n1 (stereo not given) | 86%
